In PubChem BioAssay (EPA / NIEHS) one finds outcome and AC50 data, which are given here for 13 molecules.

Assay [1] can be described thus: CLD_ACTIN_24hr: CellzDirect (CLD) Gene Expression Assay for Baseline Control (Actin) at 24 hours (AID 2283670). Summed up: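 This 24 h qNPA (S1 nuclease protection, chemiluminescence) actin transcript readout in cultured human liver primary cells serves as baseline control. Signal is fitted upward relative to 0.2% DMSO; chemicals tested at multiple concentrations across two donor preparations.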

Read-out in assay [2]: ABC Transporter (ABCB11), ABCB11 (gene 8647)
The experiment in a line: CLD_ABCB11_24hr: CellzDirect (CLD) Gene Expression Assay for ABC Transporter (ABCB11) at 24 hours (AID 2283674; active = hit-call score of the fitted dose curve at least 0.9, where 1 is the maximum; inactive = score below 0.9). The method in brief: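 ABCB11 transcript was quantified by qNPA chemiluminescence in cultured human liver hepatocytes 24 hours after dosing. Fresh dosing solutions were applied on consecutive days, against a 0.2% DMSO vehicle. Cytotoxicity was noted by phase-contrast morphology.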

The nature of assay [3]: CLD_ACTIN_6hr: CellzDirect (CLD) Gene Expression Assay for Baseline Control (Actin) at 6 hours (AID 2283676).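 Note: active means increased actin mRNA relative to DMSO vehicle.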 Summed up: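 Baseline actin transcript level measured by qNPA (S1 nuclease protection, chemiluminescence) in human hepatocyte cultures 6 h after chemical exposure; 0.2% DMSO vehicle as reference, cytotoxicity noted from morphology.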
Read-out in assay [4]: Cytochrome P450 2C19 (Homo sapiens) (UniProt P33261)
In words: CLD_CYP2C19_6hr: CellzDirect (CLD) Gene Expression Assay for xenobiotic metabolism (CYP2C19) at 6 hours (AID 2283678). Summed up:
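CYP2C19 transcript induction was quantified by quantitative nuclease protection assay with chemiluminescent read-out, 6 h after dosing. Cells were primary human hepatocytes from two donor preparations, given fresh dosing solutions daily in 0.2% DMSO vehicle. Activity was relative to DMSO.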

Read-out in assay [5]: Cytochrome P450 3A4 (Homo sapiens) (UniProt P08684)
In words: CLD_CYP3A4_24hr: CellzDirect (CLD) Gene Expression Assay for xenobiotic metabolism (CYP3A4) at 24 hours (AID 2283689). Summed up: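 CYP3A4 mRNA induction read by quantitative nuclease protection (chemiluminescence) 24 hr after dosing. Cultured human hepatocytes (two donor preparations) treated daily, vehicle 0.2% DMSO; phase-contrast morphology annotates cytotoxicity.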

Read-out in assay [6]: ABC Transporter (ABCB1), ABCB1 (gene 5243)
In words: CLD_ABCB1_48hr: CellzDirect (CLD) Gene Expression Assay for ABC Transporter (ABCB1) at 48 hours (AID 2283695). Summed up:
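ABCB1 mRNA was measured by quantitative nuclease protection assay (chemiluminescence) 48 h after dosing. Human hepatocyte cultures from two separate donors received fresh dosing solutions daily for two days, with 0.2% DMSO as vehicle. Positive-direction fit against DMSO.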

Read-out in assay [7]: glucuronosyltransferase (UGT1A1), UGT1A1 (gene 54658)
In words: CLD_UGT1A1_24hr: CellzDirect (CLD) Gene Expression Assay for glucuronosyltransferase (UGT1A1) at 24 hours (AID 2283696). Summed up: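 UGT1A1 transcript induction was measured by quantitative nuclease protection assay (chemiluminescence) in human hepatocyte cultures 24 h after daily fresh dosing, with 0.2% DMSO as vehicle and baseline.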

Read-out in assay [8]: Cytochrome P450 2C19 (Homo sapiens) (UniProt P33261)
In words: CLD_CYP2C19_48hr: CellzDirect (CLD) Gene Expression Assay for xenobiotic metabolism (CYP2C19) at 48 hours (AID 2283700).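 Note: fitted upward so actives raise CYP2C19 mRNA above the 0.2% DMSO vehicle.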 The method in brief: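 CYP2C19 mRNA induction read by chemiluminescent quantitative nuclease protection assay after 48 h, with fresh compound added daily for two days to cultured human liver hepatocytes. Activity fitted upward against 0.2% DMSO vehicle.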

A short description of assay [9]: Tanguay_ZF_120hpf_TR_legacy: (Legacy) Oregon State University Tanguay Lab 120 Hour Post-fertilization zebrafish Assay for Touch Response (AID 2283667). The method in brief: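 Readout is presence or absence of touch response in 120 hpf zebrafish larvae, assessed by brightfield observation after continuous static exposure at 28C. Final vehicle was 0.64% (vol/vol) DMSO.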

Read-out in assay [10]: Cytochrome P450 (CYP24A1_1), CYP24A1 (gene 1591)
In words: LTEA_HepaRG_CYP24A1_1: Life Technologies and Expression Analysis (LTEA) Assay for Cytochrome P450 (CYP24A1_1) using HepaRG (AID 2283671; active = hit-call score of the fitted dose curve at least 0.9, where 1 is the maximum; inactive = score below 0.9). Conditions: mRNA level, 48 h; actives raise or lower the signal. Summed up:
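Cultures of human HepaRG were treated in duplicate for 48 h (0.5% DMSO vehicle, highest dose 100 uM). CYP24A1 mRNA by qRT-PCR, normalized to ACTB, GAPDH, POLR2A.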

Read-out in assay [11]: xenobiotic metabolism (CYP1A2), CYP1A2 (gene 1544)
In words: CLD_CYP1A2_6hr: CellzDirect (CLD) Gene Expression Assay for xenobiotic metabolism (CYP1A2) at 6 hours (AID 2283663).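 For AC50: potency is for induction meaning a rise in mRNA above DMSO.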 The method in brief:
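mRNA levels quantified by quantitative nuclease protection assay with chemiluminescence, 6 h after dosing human primary hepatocyte cultures (two donors) across several concentrations, vehicle 0.2% DMSO. Induction fitted upward versus DMSO; phase-contrast cytotoxicity annotated.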

Read-out in assay [12]: alkyl and aryl transferase (GSTA2), GSTA2 (gene 2939)
In words: CLD_GSTA2_6hr: CellzDirect (CLD) Gene Expression Assay for alkyl and aryl transferase (GSTA2) at 6 hours (AID 2283666). The method in brief:
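GSTA2 transcript induction at 6 h, quantified by nuclease protection (qNPA) with chemiluminescent detection, in human liver primary hepatocytes exposed to several compound concentrations with 0.2% DMSO as baseline; phase-contrast morphology annotated apparent cytotoxicity.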

The nature of assay [13]: CCTE_Padilla_ZF_144hpf_TERATOSCORE: (Legacy) CCTE's 144 Hour Post-fertilization zebrafish Assay Teratoscore, Padilla Lab (AID 2283679; active = hit-call score of the fitted dose curve at least 0.9, where 1 is the maximum; inactive = score below 0.9;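 note: zebrafish embryos with chorions exposed by immersion from 6-8 hpf to 5 dpf with daily renewal; teratogenicity score from eye scoring of death hatching and malformations at 144 hpf; higher score means more developmental defects relative to DMSO baseline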). The method in brief:
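Larvae scored by eye at 144 hpf for death, hatching and malformations after a day in clean Hanks'. Before that, daily-renewed exposure at 80 uM (0.4% DMSO, 26C) from roughly 6-8 hpf through 5 dpf, 4 embryos per chemical.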

Read-out in assay [14]: Cytochrome P450 2C9 (Homo sapiens) (UniProt P11712)
In words: CLD_CYP2C9_24hr: CellzDirect (CLD) Gene Expression Assay for xenobiotic metabolism (CYP2C9) at 24 hours (AID 2283688). Summed up: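 Induction of CYP2C9 mRNA was quantified by quantitative nuclease protection assay (chemiluminescence), gain of signal versus 0.2% DMSO vehicle, 24 h after dosing. Human primary hepatocytes (two donors) received fresh chemical daily at multiple concentrations; morphology-based cytotoxicity flagged yes/no.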

Read-out in assay [15]: organic anion transporter (SLCO1B1), SLCO1B1 (gene 10599)
In words: CLD_SLCO1B1_24hr: CellzDirect (CLD) Gene Expression Assay for organic anion transporter (SLCO1B1) at 24 hours (AID 2283690). The method in brief: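 SLCO1B1 mRNA induction read at 24 h by quantitative nuclease protection assay (chemiluminescence), analyzed against DMSO baseline. Human hepatocyte cultures from separate donors received fresh dosing solutions daily; vehicle 0.2% DMSO; cytotoxicity flagged by phase-contrast morphology.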

Read-out in assay [16]: ABC Transporter (ABCB11), ABCB11 (gene 8647)
In words: CLD_ABCB11_6hr: CellzDirect (CLD) Gene Expression Assay for ABC Transporter (ABCB11) at 6 hours (AID 2283675).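 Note: hits raise ABCB11 mRNA level so AC50 marks induction.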 Summed up:
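Read-out was ABCB11 mRNA gain of signal by quantitative nuclease protection assay, relative to 0.2% DMSO vehicle, 6 h post-dose. Cells were primary human hepatocytes from two donors, treated across multiple concentrations; phase-contrast cytotoxicity noted yes/no.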

Assay [17] in a line: CCTE_Simmons_CellTiterGLO_HEK293T: Viability Assessment in CCTE's Assays for Thyroperoxidase (TPO) Inhibition, Simmons Lab (AID 2283665).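 Note: cells exposed to compound for 24 h before readout; actives reduce ATP signal below DMSO vehicle meaning cytotoxicity.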 The method in brief: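 ATP depletion measured in HEK293T cells after 24 h dosing (8 concentrations, 5 nM–87.5 uM final; DMSO 0.5%) using CellTiter-Glo luminescence; curves fit for loss of signal against DMSO baseline.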
Read-out in assay [18]: xenobiotic metabolism (CYP2C9), CYP2C9 (gene 1559)
The experiment in a line: CLD_CYP2C9_48hr: CellzDirect (CLD) Gene Expression Assay for xenobiotic metabolism (CYP1A2) at 48 hours (AID 2283701; active = hit-call score of the fitted dose curve at least 0.9, where 1 is the maximum; inactive = score below 0.9). Summed up:
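mRNA level measured by quantitative nuclease protection (S1 digestion, chemiluminescent detection) in lysates of human primary hepatocytes exposed 48 h with daily re-dosing. Induction fitted positively versus 0.2% DMSO; morphology-based cytotoxicity flagged yes/no.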

Results filed as inconclusive are left out. Active and inactive are the calls of the source. Rule for the calls, unless noted: active = hit-call score of the fitted dose curve at least 0.9, where 1 is the maximum; inconclusive = response in the unintended direction; inactive = score below 0.9.

Sequence of Cytochrome P450 2C19 (Homo sapiens) (P33261 whole entry, looked up): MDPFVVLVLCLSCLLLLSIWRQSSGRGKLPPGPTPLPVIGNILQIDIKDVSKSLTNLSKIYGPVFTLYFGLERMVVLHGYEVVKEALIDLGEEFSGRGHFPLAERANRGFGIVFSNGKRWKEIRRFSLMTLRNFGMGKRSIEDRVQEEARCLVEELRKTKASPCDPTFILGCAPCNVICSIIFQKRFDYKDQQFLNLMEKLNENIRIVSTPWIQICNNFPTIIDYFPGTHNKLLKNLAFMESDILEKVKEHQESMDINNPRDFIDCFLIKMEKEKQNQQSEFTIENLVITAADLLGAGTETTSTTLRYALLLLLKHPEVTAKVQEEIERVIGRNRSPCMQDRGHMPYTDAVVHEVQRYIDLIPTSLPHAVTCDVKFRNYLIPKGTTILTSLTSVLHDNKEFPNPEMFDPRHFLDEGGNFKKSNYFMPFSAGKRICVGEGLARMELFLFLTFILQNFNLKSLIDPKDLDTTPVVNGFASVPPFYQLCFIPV
Sequence of Cytochrome P450 3A4 (Homo sapiens) (P08684 whole entry, looked up): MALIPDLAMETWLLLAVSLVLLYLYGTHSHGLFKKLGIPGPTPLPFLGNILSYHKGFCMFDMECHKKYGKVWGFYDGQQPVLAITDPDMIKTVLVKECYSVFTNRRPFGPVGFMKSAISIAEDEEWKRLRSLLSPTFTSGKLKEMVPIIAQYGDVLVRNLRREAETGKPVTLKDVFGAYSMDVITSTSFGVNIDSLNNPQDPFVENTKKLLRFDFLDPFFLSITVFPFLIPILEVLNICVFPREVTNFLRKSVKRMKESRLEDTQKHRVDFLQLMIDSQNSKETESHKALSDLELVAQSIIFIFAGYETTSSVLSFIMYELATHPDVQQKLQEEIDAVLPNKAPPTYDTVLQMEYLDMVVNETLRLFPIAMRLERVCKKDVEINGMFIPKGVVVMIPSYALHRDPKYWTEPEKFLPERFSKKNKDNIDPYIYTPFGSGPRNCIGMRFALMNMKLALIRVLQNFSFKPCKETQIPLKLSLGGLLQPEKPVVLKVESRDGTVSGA

`COC(=O)c1ccc(CNS(C)(=O)=O)cc1S(=O)(=O)NC(=O)Nc1nc(OC)cc(OC)n1`: the molecule was called inactive in assay [1], in [2], in assay [3], in assay [4], in assay [5] and in assay [6]. The molecule was called inactive in assay [7] and in [8].
For the molecule `O=C(O)c1ccccc1`, the call in assay [9] and in assay [10] was inactive.
As for `COC(=O)c1c(Cl)nn(C)c1S(=O)(=O)NC(=O)Nc1nc(OC)cc(OC)n1`, the values for the half-maximal activity concentration (AC50) in assay [11], in assay [13] and in assay [5] were 2.54 µM (active), 58.9 µM (active) and 4.62 µM (active), respectively. The molecule was classed as inactive in [12], in [1], in [3], in assay [6] and in assay [7].
With `CCCCCCC(C)OC(=O)COc1nc(F)c(Cl)c(N)c1Cl` (stereo unspecified), the outcome in [11], in assay [9], in assay [1], in assay [10], in assay [3] and in assay [4] was inactive. For the same molecule, the outcome in [14], in assay [5], in assay [15], in assay [6], in [7] and in assay [8] was inactive. Moreover, in [13], the concentration at half-maximal activity (AC50) is 46.9 µM (active).
As to `CCC(O)=C1C(=O)CC(C(=O)O)CC1=O` (stereo unspecified), the AC50 in assay [11] was 1.89 µM (active). For the same molecule, the outcome in assay [12], in [2], in [16], in [14], in [15] and in [6] was inactive. The molecule was classed as inactive in assay [7] and in assay [8].
For the molecule `CC(C)CCCCCCc1ccc(O)cc1`, the AC50 in [17] is 6.47 µM (active). Moreover, in [9], the call was inactive.
Take `Cc1nn(C)c(Oc2ccccc2)c1C=NOCc1ccc(C(=O)OC(C)(C)C)cc1`: the result in assay [12], in assay [9], in assay [3], in assay [5], in assay [6] and in [7] was inactive. Also, the AC50 in assay [2] is 36.8 µM (active); in assay [13], 0.213 µM (active).
As to `O=C(c1ccccc1)C1CCCCC1`, the call in assay [9] was inactive.
With `CCCCOC(=O)[C@@H](C)Oc1ccc(Oc2ccc(C(F)(F)F)cn2)cc1`, the molecule was called inactive in [11], in [1], in assay [16], in assay [3], in assay [4] and in assay [5]. For the same molecule, the result in assay [15], in assay [7] and in assay [8] was inactive.
On to `C#CCOC(=O)[C@@H](C)Oc1ccc(Oc2ncc(Cl)cc2F)cc1`, for which the result in assay [9], in assay [2], in [16], in assay [3], in assay [4] and in assay [5] was inactive. In addition, the molecule was classed as inactive in [15], in assay [6], in assay [7] and in assay [8].
Take `CCCCC(CC)CN1C(=O)C2C3C=CC(C3)C2C1=O` (stereo unspecified): the call in assay [11], in assay [9], in [16], in assay [3], in [6] and in assay [7] was inactive. The AC50 in assay [5] was 20 µM (active).
Take `C[C@]12CC[C@@H]3c4ccc(O)cc4C[C@@H](CCCCCCCCCS(=O)CCCC(F)(F)C(F)(F)F)[C@H]3[C@@H]1CC[C@@H]2O` (stereo partly specified): in assay [9], the result was inactive.
Regarding `COC(=O)CSc1cc(N=c2sc(=O)n3n2CCCC3)c(F)cc1Cl`, the molecule was classed as inactive in [11], in assay [9], in [4], in assay [6] and in [8]. The results for the AC50 in assay [5], in assay [7] and in assay [18] were 1.9 µM (active), 3.17 µM (active) and 9.13 µM (active), respectively.
